In PubChem BioAssay (EPA / NIEHS):
“And” between values parts separate entries of the source, which are not always exact repeats. Identical values can stand only once. The source holds several records for some structures; these can differ, active in one and inactive in another. The source made the active and inactive calls. How the source made its calls: active means hit-call score of the fitted dose curve at least 0.9, where 1 is the maximum; inactive means score below 0.9.

Experiments:
[1] = read-out: Tissue plasminogen activator (tPA), PLAT (gene 5327); experiment: BSK_BE3C_tPA: BioMAP Diversity Plus: BE3C Assay for Tissue plasminogen activator (tPA) Biomarker Activity (AID 2283041); details: primary human bronchial epithelial cells; actives raise or lower the signal;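 further: tPA level quantified by ELISA one day after compound addition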
How it was run: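 Bidirectional curve fitting relative to DMSO defined activity, with tPA detected by ELISA in chemically treated human bronchial epithelial primary cells at 24 hours.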

[2] = read-out: Interleukin-8 (IL8), CXCL8 (gene 3576); experiment: BSK_CASM3C_IL8: BioMAP Diversity Plus: CASM3C Assay for Interleukin-8 (IL8) Biomarker Activity (AID 2283042); details: primary human coronary artery smooth muscle cells; actives raise or lower the signal;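 further: IL-8 protein level quantified by ELISA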
[3] = read-out: Human Leukocyte Antigen - DR isotype (HLADR), HLA-DRA (gene 3122); experiment: BSK_CASM3C_HLADR: BioMAP Diversity Plus: CASM3C Assay for Human Leukocyte Antigen - DR isotype (HLADR) Biomarker Activity (AID 2283043); details: primary human coronary artery smooth muscle cells; actives raise or lower the signal;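 further: cell-surface HLA-DR protein level quantified by ELISA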
[4] = read-out: Macrophage colony-stimulating factor (MCSF), CSF1 (gene 1435); experiment: BSK_CASM3C_MCSF: BioMAP Diversity Plus: CASM3C Assay for Macrophage colony-stimulating factor (MCSF) Biomarker Activity (AID 2283044); details: primary human coronary artery smooth muscle cells; actives raise or lower the signal;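 further: M-CSF protein amount quantified by ELISA after 24 h exposure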
[5] = read-out: Low-density lipoprotein receptor (LDLR), LDLR (gene 3949); experiment: BSK_CASM3C_LDLR: BioMAP Diversity Plus: CASM3C Assay for Low-density lipoprotein receptor (LDLR) Biomarker Activity (AID 2283045); details: primary human coronary artery smooth muscle cells; actives raise or lower the signal;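 further: LDLR protein level on the cell surface quantified by ELISA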
[6] = read-out: Monocyte Chemoattractant Protein-1 (MCP1), CCL2 (gene 6347); experiment: BSK_CASM3C_MCP1: BioMAP Diversity Plus: CASM3C Assay for Monocyte Chemoattractant Protein-1 (MCP1) Biomarker Activity (AID 2283046); details: primary human coronary artery smooth muscle cells; actives raise or lower the signal;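 further: MCP-1 level quantified by ELISA 24 h after dosing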
[7] = BSK_CASM3C_Proliferation: Cell Proliferation Assessment in the BioMAP Diversity Plus: CASM3C Assay (AID 2283047); details: primary human coronary artery smooth muscle cells;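 further: sulforhodamine B total protein stain as relative cell number at 560 nm; sub-confluent cells exposed 48 h before staining; fitted both ways against DMSO so gain or loss of cell number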
[8] = read-out: Monokine induced gamma interferon (MIG), CXCL9 (gene 4283); experiment: BSK_CASM3C_MIG: BioMAP Diversity Plus: CASM3C Assay for Monokine induced gamma interferon (MIG) Biomarker Activity (AID 2283048); details: primary human coronary artery smooth muscle cells; actives raise or lower the signal;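 further: MIG protein level measured by ELISA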
[9] = read-out: serum amyloid A (SAA), SAA1 (gene 6288); experiment: BSK_CASM3C_SAA: BioMAP Diversity Plus: CASM3C Assay for serum amyloid A (SAA) Biomarker Activity (AID 2283049); details: primary human coronary artery smooth muscle cells; actives raise or lower the signal;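 further: SAA protein level quantified by ELISA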
[10] = BSK_CASM3C_SRB: Viability Assessment in the BioMAP Diversity Plus: CASM3C Assay (AID 2283050); details: primary human coronary artery smooth muscle cells;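 further: total protein by SRB staining as cytotoxicity measure in parallel cultures; cells exposed to compound for 24 h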
[11] = read-out: Thrombomodulin, THBD (gene 7056); experiment: BSK_CASM3C_Thrombomodulin: BioMAP Diversity Plus: CASM3C Assay for Thrombomodulin Biomarker Activity (AID 2283051); details: primary human coronary artery smooth muscle cells; actives raise or lower the signal;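 further: thrombomodulin protein level measured by ELISA 24 h after dosing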
[12] = read-out: Tissue Factor, F3 (gene 2152); experiment: BSK_CASM3C_TissueFactor: BioMAP Diversity Plus: CASM3C Assay for Tissue Factor Biomarker Activity (AID 2283052); details: primary human coronary artery smooth muscle cells; actives raise or lower the signal;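 further: cell surface tissue factor protein level read by ELISA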
[13] = read-out: Interferon-gamma inducible Protein 10 (IP10), CXCL10 (gene 3627); experiment: BSK_hDFCGF_IP10: BioMAP Diversity Plus: hDFCGF Assay for Interferon-gamma inducible Protein 10 (IP10) Biomarker Activity (AID 2283053); details: primary human foreskin fibroblasts; actives raise or lower the signal
How it was run: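 IP-10 levels, quantified by ELISA, are taken from human foreskin fibroblast cultures 24 h after chemical treatment, with DMSO serving as negative control and baseline for bidirectional analysis.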

[14] = read-out: Urokinase-type plasminogen activator receptor (uPAR), PLAUR (gene 5329); experiment: BSK_CASM3C_uPAR: BioMAP Diversity Plus: CASM3C Assay for Urokinase-type plasminogen activator receptor (uPAR) Biomarker Activity (AID 2283054); details: primary human coronary artery smooth muscle cells; actives raise or lower the signal;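 further: cell-surface uPAR protein level quantified by ELISA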
[15] = read-out: Vascular cell adhesion molecule 1 (VCAM1), VCAM1 (gene 7412); experiment: BSK_CASM3C_VCAM1: BioMAP Diversity Plus: CASM3C Assay for Vascular cell adhesion molecule 1 (VCAM1) Biomarker Activity (AID 2283055); details: primary human coronary artery smooth muscle cells; actives raise or lower the signal;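 further: VCAM-1 protein level quantified by ELISA on the cells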
[16] = read-out: Collagen III, COL3A1 (gene 1281); experiment: BSK_hDFCGF_CollagenIII: BioMAP Diversity Plus: hDFCGF Assay for Collagen III Biomarker Activity (AID 2283056); details: primary human foreskin fibroblasts; actives raise or lower the signal
How it was run: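 Cells: human foreskin fibroblasts, primary. Dosing followed by 24 h incubation, then ELISA for collagen III. Both increases and decreases scored relative to DMSO.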

[17] = read-out: Epidermal growth factor receptor (EGFR), EGFR (gene 1956); experiment: BSK_hDFCGF_EGFR: BioMAP Diversity Plus: hDFCGF Assay for Epidermal growth factor receptor (EGFR) Biomarker Activity (AID 2283057); details: primary human foreskin fibroblasts; actives raise or lower the signal
How it was run: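 Measured by ELISA: EGFR levels on primary human foreskin fibroblasts 24 h after chemical treatment, analysed relative to DMSO with bidirectional fitting.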

[18] = read-out: Interleukin-8 (IL8), CXCL8 (gene 3576); experiment: BSK_hDFCGF_IL8: BioMAP Diversity Plus: hDFCGF Assay for Interleukin-8 (IL8) Biomarker Activity (AID 2283058); details: primary human foreskin fibroblasts; actives raise or lower the signal
How it was run: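 IL-8 levels from compound-treated primary human fibroblasts were read by ELISA at 24 h, with DMSO serving as baseline for bidirectional fitting.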

[19] = BSK_hDFCGF_Proliferation: Cell Proliferation Assessment in the BioMAP Diversity Plus: hDFCGF Assay (AID 2283059); details: primary human foreskin fibroblasts;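 further: curves fitted for both rise and fall of signal versus DMSO baseline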
How it was run: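 Primary human foreskin fibroblasts, sub-confluent; […]; 10% TCA fix, 0.1% SRB stain, A560 total protein. Gain/loss fitted bidirectionally vs DMSO control.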

[20] = read-out: Macrophage colony-stimulating factor (MCSF), CSF1 (gene 1435); experiment: BSK_hDFCGF_MCSF: BioMAP Diversity Plus: hDFCGF Assay for Macrophage colony-stimulating factor (MCSF) Biomarker Activity (AID 2283060); details: primary human foreskin fibroblasts; actives raise or lower the signal
How it was run: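 M-CSF levels, determined by ELISA, are taken at 24 h after dosing human skin fibroblasts. Responses in either direction are fitted with DMSO serving as the baseline.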

Measured: AC50

CN(C(=O)C(F)(F)C(F)(F)C(F)(F)F)[Si](C)(C)C
inactive: [1] | [2] | [3] | [4] | [5] | [6] | [7] | [8] | [9] | [10] | [11] | [12] | [13] | [14] | [15] | [16] | [17] | [18] | [19] | [20]

NC(O)(C(F)(F)F)C(F)(F)F
inactive: [1] | [2] | [3] | [4] | [5] | [6] | [7] | [8] | [9] | [10] | [11] | [12] | [14] | [15] | [16] | [17] | [18] | [19] | [20]
active: [4] 43.4 µM

CCN(CCO)S(=O)(=O)C(F)(F)C(F)(F)C(F)(F)C(F)(F)C(F)(F)C(F)(F)C(F)(F)C(F)(F)F
inactive: [1] | [2] | [3] | [4] | [6] | [9] | [12] | [16] | [17] | [18]
active: [3] 15.6 µM | [4] 35.3 µM | [5] 7.08 µM and 8.16 µM | [7] 15.5 µM and 16.5 µM | [8] 8.09 µM and 7.66 µM | [9] 7.99 µM | [10] 19.2 µM and 9.12 µM | [11] 13.4 µM and 10.3 µM | [14] 11.1 µM and 30 µM | [15] 7.11 µM and 8.86 µM | [16] 8.31 µM | [18] 49.9 µM | [19] 7.13 µM and 8.13 µM | [20] 23.2 µM and 23.3 µM

Brc1nc2ccccc2s1
active: [19] 31.5 µM
inactive: [1] | [2] | [3] | [4] | [5] | [6] | [7] | [8] | [9] | [10] | [11] | [12] | [13] | [14] | [15] | [16] | [17] | [18] | [20]

OCC(F)(F)C(F)(F)C(F)(F)CO
inactive: [1] | [2] | [3] | [4] | [5] | [6] | [7] | [8] | [9] | [10] | [11] | [12] | [13] | [14] | [15] | [16] | [17] | [18] | [19] | [20]

O=S(=O)(OCC(F)(F)F)C(F)(F)C(F)(F)C(F)(F)C(F)(F)F
inactive: [1] | [2] | [3] | [4] | [5] | [6] | [7] | [8] | [9] | [10] | [11] | [12] | [14] | [15] | [16] | [17] | [18] | [19] | [20]
active: [8] 30 µM | [9] 0.653 µM | [12] 30 µM | [15] 13.2 µM

O=C(O)C(F)(F)C(F)(F)C(F)(F)C(F)(F)C(F)(F)C(F)(F)C(F)F
inactive: [1] | [2] | [3] | [4] | [5] | [6] | [7] | [8] | [9] | [10] | [11] | [12] | [13] | [14] | [15] | [16] | [17] | [18] | [19] | [20]
active: [13] 8.52 µM | [16] 30 µM | [17] 30 µM and 1.81 µM

CO[Si](C)(CCC(F)(F)C(F)(F)C(F)(F)C(F)(F)C(F)(F)C(F)(F)F)OC
inactive: [1] | [2] | [3] | [4] | [5] | [6] | [7] | [8] | [9] | [10] | [11] | [12] | [13] | [14] | [15] | [16] | [17] | [18] | [19] | [20]

Nc1cc([N+](=O)[O-])cc(Cl)c1O
inactive: [1] | [2] | [3] | [4] | [5] | [6] | [7] | [8] | [9] | [10] | [11] | [12] | [13] | [14] | [15] | [16] | [17] | [18] | [19] | [20]

CC1=CC2C3C=CC(C3)C2C1C (stereo not given)
active: [19] 28.2 µM
inactive: [1] | [2] | [3] | [4] | [5] | [6] | [7] | [8] | [9] | [10] | [11] | [12] | [13] | [14] | [15] | [16] | [17] | [18] | [20]
